{
  "source": "the supplement of paper PMC10849652",
  "note": "Of roughly 7,900 targets only a part is listed; those with a hit were picked by preference. About 0.6% of all pairs of compound and target were hits. A number with no mark means an inactive call.",
  "data": [
    {"compound": "COc1cc(Nc2ncc3c(n2)-c2ccc(Cl)cc2C(c2c(F)cccc2OC)=NC3)ccc1C(=O)O [alisertib]", "assay": "log2 fold change, soluble protein after heating vs DMSO (PISA); higher = thermal stabilisation; K562 cells, 10 uM, 30 min; active = over 0.2 and 3.5 SD of the protein, either way, in both replicates (recomputed)", "in_short": "(§1)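 Thermal stability values are relative to control samples and come from duplicates. They are expressed as log2 fold changes. For measurement, K562 cells (2×10^6 cells/mL) received 10 μM compound for 30 min, and aliquots were heated for 3 min over 48°C-58°C, pooled, and extracted at 4°C in PBS with 0.5% NP-40. Soluble protein, the supernatant after 21,000xg for 90 min, was quantified by TMTpro 16plex LC-MS/MS with equalised channel sums.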", "values": [
      {"target": "SRSF4 (UniProt Q08170)", "log2 fold change": -0.137},
      {"target": "SNRNP27 (UniProt Q8WVK2)", "sequence (Q8WVK2 whole entry, looked up)": "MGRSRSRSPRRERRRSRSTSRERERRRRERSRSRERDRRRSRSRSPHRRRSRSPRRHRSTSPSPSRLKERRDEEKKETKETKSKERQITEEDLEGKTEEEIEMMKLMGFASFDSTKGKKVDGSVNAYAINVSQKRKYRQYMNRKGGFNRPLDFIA", "log2 fold change": -0.003},
      {"target": "TJP2 isoform 7 (UniProt Q9UDY2)", "log2 fold change": -0.151},
      {"target": "STEAP3 isoform 2 (UniProt Q658P3)", "log2 fold change": -0.028},
      {"target": "SP100 isoform 4 (UniProt P23497)", "sequence (P23497 whole entry, looked up)": "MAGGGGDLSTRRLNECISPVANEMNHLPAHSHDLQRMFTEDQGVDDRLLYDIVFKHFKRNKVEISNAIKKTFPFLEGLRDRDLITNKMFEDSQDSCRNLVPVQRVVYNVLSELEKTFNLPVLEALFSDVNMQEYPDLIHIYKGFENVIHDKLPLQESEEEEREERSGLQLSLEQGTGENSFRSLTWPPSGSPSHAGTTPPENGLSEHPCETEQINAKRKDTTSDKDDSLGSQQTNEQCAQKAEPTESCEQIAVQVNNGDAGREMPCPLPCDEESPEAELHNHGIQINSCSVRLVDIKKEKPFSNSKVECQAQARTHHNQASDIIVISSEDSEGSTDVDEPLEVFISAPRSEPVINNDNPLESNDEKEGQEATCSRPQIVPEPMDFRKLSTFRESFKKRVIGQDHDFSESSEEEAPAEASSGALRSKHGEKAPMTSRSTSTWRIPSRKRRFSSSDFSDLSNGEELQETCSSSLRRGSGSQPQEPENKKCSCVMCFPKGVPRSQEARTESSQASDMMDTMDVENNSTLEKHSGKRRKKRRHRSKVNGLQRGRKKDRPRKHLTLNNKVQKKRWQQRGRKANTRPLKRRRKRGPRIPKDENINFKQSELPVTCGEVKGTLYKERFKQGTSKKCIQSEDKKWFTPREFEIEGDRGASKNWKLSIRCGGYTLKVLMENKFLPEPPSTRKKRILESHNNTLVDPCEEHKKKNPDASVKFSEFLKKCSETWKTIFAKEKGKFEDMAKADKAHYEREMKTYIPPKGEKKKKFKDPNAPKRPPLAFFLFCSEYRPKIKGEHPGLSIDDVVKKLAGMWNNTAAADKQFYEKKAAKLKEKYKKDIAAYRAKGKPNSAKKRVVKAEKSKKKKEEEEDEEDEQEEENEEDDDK", "log2 fold change": -0.026},
      {"target": "SPG21 (UniProt Q9NZD8)", "log2 fold change": -0.084},
      {"target": "TIMM44 (UniProt O43615)", "log2 fold change": -0.021},
      {"target": "TBC1D23 (UniProt Q9NUY8)", "log2 fold change": 0.023},
      {"target": "SPAG9 (UniProt O60271)", "sequence (O60271 whole entry, looked up)": "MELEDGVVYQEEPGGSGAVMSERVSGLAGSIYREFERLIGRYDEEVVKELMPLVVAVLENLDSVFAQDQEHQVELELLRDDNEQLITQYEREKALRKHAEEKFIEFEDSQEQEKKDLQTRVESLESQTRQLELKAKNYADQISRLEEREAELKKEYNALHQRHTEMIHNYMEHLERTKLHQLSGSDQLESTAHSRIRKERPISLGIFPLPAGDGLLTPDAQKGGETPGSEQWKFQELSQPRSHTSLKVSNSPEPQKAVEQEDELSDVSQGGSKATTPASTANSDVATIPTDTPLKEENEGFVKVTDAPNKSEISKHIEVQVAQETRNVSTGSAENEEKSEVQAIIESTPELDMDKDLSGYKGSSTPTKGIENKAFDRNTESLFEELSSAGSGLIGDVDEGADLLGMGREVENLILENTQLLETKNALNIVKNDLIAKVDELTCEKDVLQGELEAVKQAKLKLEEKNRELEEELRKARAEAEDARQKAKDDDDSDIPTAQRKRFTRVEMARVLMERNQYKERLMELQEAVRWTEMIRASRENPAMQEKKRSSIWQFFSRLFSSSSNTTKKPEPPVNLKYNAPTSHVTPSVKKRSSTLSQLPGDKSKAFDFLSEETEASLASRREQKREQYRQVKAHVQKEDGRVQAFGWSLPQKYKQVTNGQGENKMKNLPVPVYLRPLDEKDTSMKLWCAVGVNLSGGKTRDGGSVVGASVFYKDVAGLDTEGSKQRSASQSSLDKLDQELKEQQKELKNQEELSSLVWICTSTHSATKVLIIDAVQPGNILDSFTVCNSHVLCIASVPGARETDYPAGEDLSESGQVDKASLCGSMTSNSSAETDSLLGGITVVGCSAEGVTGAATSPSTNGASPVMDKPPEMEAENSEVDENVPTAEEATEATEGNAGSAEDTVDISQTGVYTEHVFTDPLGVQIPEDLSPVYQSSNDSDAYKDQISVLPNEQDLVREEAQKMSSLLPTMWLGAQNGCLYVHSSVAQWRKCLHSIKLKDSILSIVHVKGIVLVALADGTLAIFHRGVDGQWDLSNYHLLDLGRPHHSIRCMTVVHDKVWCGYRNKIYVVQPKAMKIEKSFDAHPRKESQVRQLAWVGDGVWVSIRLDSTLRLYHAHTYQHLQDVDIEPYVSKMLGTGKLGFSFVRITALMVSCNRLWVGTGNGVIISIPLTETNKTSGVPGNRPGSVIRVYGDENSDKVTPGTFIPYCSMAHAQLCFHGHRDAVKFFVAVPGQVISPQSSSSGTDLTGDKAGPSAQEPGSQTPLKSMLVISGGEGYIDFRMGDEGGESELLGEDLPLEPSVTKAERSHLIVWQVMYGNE", "log2 fold change": -0.034},
      {"target": "SNRPB2 (UniProt P08579)", "log2 fold change": -0.121},
      {"target": "SNX6 (UniProt Q9UNH7)", "sequence (Q9UNH7 whole entry, looked up)": "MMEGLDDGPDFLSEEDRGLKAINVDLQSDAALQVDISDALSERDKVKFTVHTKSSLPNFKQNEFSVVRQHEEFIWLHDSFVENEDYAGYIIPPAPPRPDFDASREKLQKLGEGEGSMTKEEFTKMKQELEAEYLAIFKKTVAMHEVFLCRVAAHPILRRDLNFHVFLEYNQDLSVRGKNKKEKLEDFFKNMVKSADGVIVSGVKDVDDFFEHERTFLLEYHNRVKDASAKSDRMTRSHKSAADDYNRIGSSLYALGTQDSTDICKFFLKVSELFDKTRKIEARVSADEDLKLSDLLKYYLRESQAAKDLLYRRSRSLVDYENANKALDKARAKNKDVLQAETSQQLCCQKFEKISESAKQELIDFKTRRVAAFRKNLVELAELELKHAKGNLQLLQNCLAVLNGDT", "log2 fold change": -0.035},
      {"target": "STK25 (UniProt O00506)", "sequence (O00506 whole entry, looked up)": "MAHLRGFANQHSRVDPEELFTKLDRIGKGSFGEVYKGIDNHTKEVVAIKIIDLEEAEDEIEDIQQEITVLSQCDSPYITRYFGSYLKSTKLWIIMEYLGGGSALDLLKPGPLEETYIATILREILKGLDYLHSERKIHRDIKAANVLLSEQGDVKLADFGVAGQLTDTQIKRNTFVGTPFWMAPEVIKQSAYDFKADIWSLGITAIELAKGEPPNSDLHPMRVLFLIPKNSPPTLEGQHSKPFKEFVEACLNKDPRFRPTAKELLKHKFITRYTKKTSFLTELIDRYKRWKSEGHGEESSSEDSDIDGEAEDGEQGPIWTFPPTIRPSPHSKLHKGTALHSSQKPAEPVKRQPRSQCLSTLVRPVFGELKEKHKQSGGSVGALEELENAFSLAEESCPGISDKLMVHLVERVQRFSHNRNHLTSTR", "log2 fold change": -0.055},
      {"target": "TJP1 (UniProt Q07157)", "sequence (Q07157 whole entry, looked up)": "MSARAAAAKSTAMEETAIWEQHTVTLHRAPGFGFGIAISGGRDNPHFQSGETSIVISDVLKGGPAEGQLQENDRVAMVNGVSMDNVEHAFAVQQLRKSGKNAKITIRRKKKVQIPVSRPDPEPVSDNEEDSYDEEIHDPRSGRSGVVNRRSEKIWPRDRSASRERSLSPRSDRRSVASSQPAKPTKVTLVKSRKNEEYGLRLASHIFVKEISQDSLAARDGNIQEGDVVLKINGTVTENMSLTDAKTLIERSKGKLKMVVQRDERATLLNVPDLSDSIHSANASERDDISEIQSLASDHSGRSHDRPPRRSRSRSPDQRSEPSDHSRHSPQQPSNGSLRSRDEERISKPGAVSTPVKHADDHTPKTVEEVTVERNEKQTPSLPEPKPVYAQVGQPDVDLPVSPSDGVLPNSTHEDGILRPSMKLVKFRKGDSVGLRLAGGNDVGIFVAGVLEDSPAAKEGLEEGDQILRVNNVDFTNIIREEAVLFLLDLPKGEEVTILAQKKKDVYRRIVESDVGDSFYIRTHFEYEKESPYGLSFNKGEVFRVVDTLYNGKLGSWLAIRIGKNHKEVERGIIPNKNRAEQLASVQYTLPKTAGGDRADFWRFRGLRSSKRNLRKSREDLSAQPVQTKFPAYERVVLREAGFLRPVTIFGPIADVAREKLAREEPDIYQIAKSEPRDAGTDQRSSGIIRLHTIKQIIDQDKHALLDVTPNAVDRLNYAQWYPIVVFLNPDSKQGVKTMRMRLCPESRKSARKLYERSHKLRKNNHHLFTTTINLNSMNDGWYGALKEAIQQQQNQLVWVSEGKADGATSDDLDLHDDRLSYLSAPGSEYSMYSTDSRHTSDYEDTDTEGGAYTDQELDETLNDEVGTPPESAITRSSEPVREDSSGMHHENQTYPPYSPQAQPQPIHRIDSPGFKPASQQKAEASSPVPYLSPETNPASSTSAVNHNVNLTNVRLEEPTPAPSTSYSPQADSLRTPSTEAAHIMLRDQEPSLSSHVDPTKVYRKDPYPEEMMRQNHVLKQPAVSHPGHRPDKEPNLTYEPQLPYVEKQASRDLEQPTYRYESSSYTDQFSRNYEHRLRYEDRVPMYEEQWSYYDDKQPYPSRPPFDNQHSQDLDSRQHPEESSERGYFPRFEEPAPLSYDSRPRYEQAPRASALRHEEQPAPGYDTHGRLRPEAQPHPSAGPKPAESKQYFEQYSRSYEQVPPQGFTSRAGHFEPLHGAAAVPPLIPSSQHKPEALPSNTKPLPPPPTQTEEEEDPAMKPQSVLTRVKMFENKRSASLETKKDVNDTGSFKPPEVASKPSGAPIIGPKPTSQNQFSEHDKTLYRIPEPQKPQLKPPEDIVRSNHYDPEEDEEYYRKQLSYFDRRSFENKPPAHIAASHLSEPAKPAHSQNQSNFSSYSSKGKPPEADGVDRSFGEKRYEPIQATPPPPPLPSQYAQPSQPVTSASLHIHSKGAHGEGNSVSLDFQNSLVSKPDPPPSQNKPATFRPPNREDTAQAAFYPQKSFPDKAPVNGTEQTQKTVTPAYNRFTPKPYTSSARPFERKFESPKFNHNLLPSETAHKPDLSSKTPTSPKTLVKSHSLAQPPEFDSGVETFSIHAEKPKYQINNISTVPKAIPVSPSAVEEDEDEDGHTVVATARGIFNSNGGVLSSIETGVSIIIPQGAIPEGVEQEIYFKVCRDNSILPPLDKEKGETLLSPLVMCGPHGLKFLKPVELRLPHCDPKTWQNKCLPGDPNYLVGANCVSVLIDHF", "log2 fold change": -0.059},
      {"target": "STK11IP (UniProt Q8N1F8)", "log2 fold change": -0.131},
      {"target": "SUMO1 (UniProt P63165)", "sequence (P63165 whole entry, looked up)": "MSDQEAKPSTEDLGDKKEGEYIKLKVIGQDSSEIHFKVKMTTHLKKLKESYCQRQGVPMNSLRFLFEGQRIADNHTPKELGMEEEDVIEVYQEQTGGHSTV", "log2 fold change": -0.052},
      {"target": "TM9SF2 (UniProt Q99805)", "log2 fold change": -0.01}
    ]},
    {"compound": "COc1cc2nc(-c3cc(F)ccc3O)nc(N[C@@H]3CNC[C@H]3C(C)(C)O)c2cc1OC", "assay": "log2 fold change, soluble protein after heating vs DMSO (PISA); higher = thermal stabilisation; K562 cells, 10 uM, 30 min; active = over 0.2 and 3.5 SD of the protein, either way, in both replicates (recomputed)", "in_short": "as §1", "values": [
      {"target": "TERF2IP (UniProt Q9NYB0)", "log2 fold change": -0.119},
      {"target": "TGFBR1 isoform 2 (UniProt P36897)", "log2 fold change": 0.06},
      {"target": "SLC25A39 (UniProt Q9BZJ4)", "log2 fold change": -0.49},
      {"target": "SLC27A2 (UniProt O14975)", "log2 fold change": 0.046},
      {"target": "STAT5B (UniProt P51692)", "log2 fold change": -0.115},
      {"target": "TBC1D15 isoform 3 (UniProt Q8TC07)", "log2 fold change": -0.065},
      {"target": "TELO2 (UniProt Q9Y4R8)", "log2 fold change": -0.122},
      {"target": "SQSTM1 (UniProt Q13501)", "log2 fold change": -0.136},
      {"target": "TBC1D5 isoform 2 (UniProt Q92609)", "log2 fold change": 0.006},
      {"target": "SRI (UniProt P30626)", "log2 fold change": -0.109},
      {"target": "STAT3 (UniProt P40763)", "log2 fold change": 0.023},
      {"target": "SRPRA (UniProt P08240)", "log2 fold change": 0.122},
      {"target": "TAOK1 (UniProt Q7L7X3)", "log2 fold change": -0.088},
      {"target": "STK26 (UniProt Q9P289)", "log2 fold change": 0.069},
      {"target": "STK4 (UniProt Q13043)", "log2 fold change": 0.099},
      {"target": "STXBP2 isoform 3 (UniProt Q15833)", "log2 fold change": 0.045},
      {"target": "SRPRB (UniProt Q9Y5M8)", "log2 fold change": 0.136},
      {"target": "TIMM29 (UniProt Q9BSF4)", "log2 fold change": 0.021},
      {"target": "SPG11 (UniProt Q96JI7)", "log2 fold change": 0.14},
      {"target": "SLC25A36 (UniProt Q96CQ1)", "log2 fold change": 0.083},
      {"target": "SLC25A42 (UniProt Q86VD7)", "log2 fold change": -0.029},
      {"target": "TAMM41 isoform 3 (UniProt Q96BW9)", "log2 fold change": -0.169},
      {"target": "SRSF4 (UniProt Q08170)", "log2 fold change": -0.04},
      {"target": "SNRNP27 (UniProt Q8WVK2)", "log2 fold change": -0.015},
      {"target": "TJP2 isoform 7 (UniProt Q9UDY2)", "log2 fold change": -0.091},
      {"target": "STEAP3 isoform 2 (UniProt Q658P3)", "log2 fold change": 0.035},
      {"target": "SP100 isoform 4 (UniProt P23497)", "log2 fold change": "-0.242 (active)"},
      {"target": "SPG21 (UniProt Q9NZD8)", "log2 fold change": 0.174},
      {"target": "TIMM44 (UniProt O43615)", "log2 fold change": "-0.296 (active)"},
      {"target": "TBC1D23 (UniProt Q9NUY8)", "log2 fold change": -0.19},
      {"target": "SPAG9 (UniProt O60271)", "log2 fold change": -0.034},
      {"target": "SNRPB2 (UniProt P08579)", "log2 fold change": 0.047},
      {"target": "SNX6 (UniProt Q9UNH7)", "log2 fold change": -0.109},
      {"target": "STK25 (UniProt O00506)", "log2 fold change": 0.076},
      {"target": "TJP1 (UniProt Q07157)", "log2 fold change": 0.005},
      {"target": "STK11IP (UniProt Q8N1F8)", "log2 fold change": -0.172},
      {"target": "SUMO1 (UniProt P63165)", "log2 fold change": "-0.507 (active)"},
      {"target": "TM9SF2 (UniProt Q99805)", "log2 fold change": -0.061}
    ]},
    {"compound": "COc1cc2ncnc(Nc3ccc(F)c(Cl)c3)c2cc1OCCCN1CCOCC1 [gefitinib]", "assay": "log2 fold change, soluble protein after heating vs DMSO (PISA); higher = thermal stabilisation; K562 cells, 10 uM, 30 min; active = over 0.2 and 3.5 SD of the protein, either way, in both replicates (recomputed)", "in_short": "as §1", "values": [
      {"target": "TERF2IP (UniProt Q9NYB0)", "log2 fold change": 0.013},
      {"target": "TGFBR1 isoform 2 (UniProt P36897)", "log2 fold change": -0.029},
      {"target": "SLC25A39 (UniProt Q9BZJ4)", "log2 fold change": -0.344},
      {"target": "SLC27A2 (UniProt O14975)", "log2 fold change": 0.156},
      {"target": "STAT5B (UniProt P51692)", "log2 fold change": 0.046},
      {"target": "TBC1D15 isoform 3 (UniProt Q8TC07)", "log2 fold change": 0.015},
      {"target": "TELO2 (UniProt Q9Y4R8)", "log2 fold change": 0.004},
      {"target": "SQSTM1 (UniProt Q13501)", "log2 fold change": -0.022},
      {"target": "TBC1D5 isoform 2 (UniProt Q92609)", "log2 fold change": -0.031},
      {"target": "SRI (UniProt P30626)", "log2 fold change": 0.01},
      {"target": "STAT3 (UniProt P40763)", "log2 fold change": 0},
      {"target": "SRPRA (UniProt P08240)", "log2 fold change": -0.032},
      {"target": "TAOK1 (UniProt Q7L7X3)", "log2 fold change": 0.033},
      {"target": "STK26 (UniProt Q9P289)", "log2 fold change": -0.037},
      {"target": "STK4 (UniProt Q13043)", "log2 fold change": -0.007},
      {"target": "STXBP2 isoform 3 (UniProt Q15833)", "log2 fold change": 0.043},
      {"target": "SRPRB (UniProt Q9Y5M8)", "log2 fold change": -0.001},
      {"target": "TIMM29 (UniProt Q9BSF4)", "log2 fold change": 0.039},
      {"target": "SPG11 (UniProt Q96JI7)", "log2 fold change": -0.032},
      {"target": "SLC25A36 (UniProt Q96CQ1)", "log2 fold change": -0.014},
      {"target": "SLC25A42 (UniProt Q86VD7)", "log2 fold change": 0.063},
      {"target": "TAMM41 isoform 3 (UniProt Q96BW9)", "log2 fold change": -0.025},
      {"target": "SRSF4 (UniProt Q08170)", "log2 fold change": -0.014},
      {"target": "SNRNP27 (UniProt Q8WVK2)", "log2 fold change": -0.011},
      {"target": "TJP2 isoform 7 (UniProt Q9UDY2)", "log2 fold change": 0.042},
      {"target": "STEAP3 isoform 2 (UniProt Q658P3)", "log2 fold change": -0.01},
      {"target": "SP100 isoform 4 (UniProt P23497)", "log2 fold change": 0.024},
      {"target": "SPG21 (UniProt Q9NZD8)", "log2 fold change": 0.226},
      {"target": "TIMM44 (UniProt O43615)", "log2 fold change": -0.135},
      {"target": "TBC1D23 (UniProt Q9NUY8)", "log2 fold change": -0.058},
      {"target": "SPAG9 (UniProt O60271)", "log2 fold change": -0.01},
      {"target": "SNRPB2 (UniProt P08579)", "log2 fold change": -0.021},
      {"target": "SNX6 (UniProt Q9UNH7)", "log2 fold change": -0.123},
      {"target": "STK25 (UniProt O00506)", "log2 fold change": -0.061},
      {"target": "TJP1 (UniProt Q07157)", "log2 fold change": 0.038},
      {"target": "STK11IP (UniProt Q8N1F8)", "log2 fold change": -0.072},
      {"target": "SUMO1 (UniProt P63165)", "log2 fold change": 0.004},
      {"target": "TM9SF2 (UniProt Q99805)", "log2 fold change": 0.009}
    ]}
  ]
}
